Sampled rows, rich in hits. Any-hit rate of the full collection: about 1.5%.
CD11b adhes enh: enhancers of CD11b/CD18 adhesion to fibrinogen, primary screen, K562 cells, luminescence | ATPlite luminescence | activation, % at 10 µM | 93,000 compounds, 0.07% hits | AID 1499, 2009;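 active = 10 µM primary screen giving 50% or more activity, confirmed by 40% or more on retest at that dose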
GALR2 blocker: GALR2 antagonists in receptor-expressing cells, primary screen | Galanin receptor type 2 (Homo sapiens), O43603 | antagonist mode | inhibition, % at 4 µM | 140,000 compounds, 0.39% hits; in the data active = inhibition above about 27%;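 note: cells stimulated with galanin 1-16 at roughly its EC80; 0% = agonist challenge control and 100% = basal control without agonist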
Target sequence (O43603 whole entry, looked up): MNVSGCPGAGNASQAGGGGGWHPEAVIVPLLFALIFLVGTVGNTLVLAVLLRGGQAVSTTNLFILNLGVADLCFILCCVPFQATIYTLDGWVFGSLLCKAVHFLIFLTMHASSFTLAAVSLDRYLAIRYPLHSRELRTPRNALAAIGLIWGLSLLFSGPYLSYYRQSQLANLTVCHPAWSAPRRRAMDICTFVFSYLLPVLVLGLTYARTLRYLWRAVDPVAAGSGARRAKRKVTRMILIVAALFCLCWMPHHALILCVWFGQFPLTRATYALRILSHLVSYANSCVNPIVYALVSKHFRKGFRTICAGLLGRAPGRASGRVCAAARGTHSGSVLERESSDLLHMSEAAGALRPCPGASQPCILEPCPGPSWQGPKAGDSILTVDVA
GALR2 agonist: GALR2 receptor agonists, primary screen, cell-based; Galanin receptor type 2 (Homo sapiens), O43603; GALR2-expressing cells, agonist activation read-out; activation, % (concentration not given with the values); 140,000 compounds, 0.48% hits; AID 803, 2007; in the data active = activation above about 5%, passing the limit was not always enough;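 note: 0% = vehicle buffer wells and 100% = reference agonist at full effect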
S1P2 agonist: S1P2 receptor agonists, primary screen, cell-based | Sphingosine 1-phosphate receptor 2 (Homo sapiens), O95136 | S1P2-expressing cell line, agonist reporter read-out | activation, % at 4.5 µM | 97,000 compounds, 0.46% hits; in the data active = activation above about 16%;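 note: 0% = vehicle low control and 100% = maximal reference agonist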
S1P2 antag: human S1P2 receptor antagonists, primary screen, cell-based. inhibition, % at 5 µM. Sphingosine 1-phosphate receptor 2 (Homo sapiens), O95136. 97,000 compounds, 0.21% hits. cell-based S1P2 antagonist assay, inhibition at 5 uM; in the data active = inhibition above about 45%;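 note: CRE beta-lactamase reporter cells expressing human S1P2 stimulated with S1P; 0% = agonist at EC80 alone and 100% = agonist plus reference antagonist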
CD11b adhes inh: inhibitors of CD11b/CD18 adhesion to fibrinogen, primary screen, K562 cells, luminescence; Integrin beta-2 (Homo sapiens) + Integrin alpha-M (Homo sapiens), P05107+P11215; ATPlite luminescence; Mn2+ added to activate the integrin; inhibition, % at 10 µM; 93,000 compounds, 0.54% hits; AID 1497, 2009;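 active = primary inhibition of 50% or more at 10 µM, then 40% or more on retest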
GALR2 agon conf: GALR2 agonists, retest of hits, confirmation, cell-based; activation, % at 5.6 µM; AID 864, 2007; 460 compounds, 10% hits; GALR2-expressing cells, agonist activation; shares compounds with GALR2 agonist; in the data active = activation above about 8.4%;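 note: 0% = buffer-only vehicle wells and 100% = full reference agonist response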
BLA activ ctr: activators of NFAT-driven beta-lactamase reporter, confirmation, counter-screen for GALR2 agonist project, CHO NFAT-bla cells, FRET readout; shares compounds with GALR2 agonist; beta-lactamase FRET activation; activation, % at 5.6 µM; 460 compounds, 10% hits; AID 865, 2007;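 active = activation above the screen-wide mean activation plus 3 SD, cut at about 8% in these data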;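 note: 0% = DMSO with PBS wells and 100% = thapsigargin positive control wells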
An asterisk follows results filed as active; nt = not tested or not shown.

SMILES | CD11b adhes enh | GALR2 blocker | GALR2 agonist | S1P2 agonist | S1P2 antag | CD11b adhes inh | GALR2 agon conf | BLA activ ctr
CC(=O)Nc1ccc(Nc2ncnc3c2cnn3-c2ccc(C)cc2C)cc1 | -4 | -5 | 76* | -7 | -1 | -9 | -1 | -2
C=CCn1c(=NC(=O)CC)n(C)c2ccccc21 | nt | -6 | -1 | nt | nt | nt | nt | nt
COc1ccc(C(NC(=O)/C=C/c2ccco2)c2ccc(OC)cc2)cc1 | 3 | 15 | -1 | nt | nt | 4 | nt | nt
COc1ccc(C(C)=O)cc1CSc1nc2ccccc2c(=O)n1-c1cccc(C)c1 | nt | 15 | -1 | nt | nt | nt | nt | nt
N#Cc1cc2c(=O)n3ccccc3nc2n(CCCN2CCOCC2)c1=O | -1 | 2 | 8.6* | nt | nt | -4 | 3 | 8.2*
COc1ccc(C(=O)CSc2nnc(C3CC3)n2N)cc1 | -1 | -3 | 21* | -3 | -6 | -2 | -1 | -2
Cc1ccc(-c2oc3ccccc3c(=O)c2O)cc1 | -4 | 20 | 0 | nt | nt | -9 | nt | nt
Cc1cc(NC(=S)NC(=O)C2CC2)ccc1Br | -4 | -13 | 1 | nt | nt | 5 | nt | nt
O=C(Cn1c2ccccc2c(=O)c2ccccc21)Nc1cccc(F)c1 | nt | 0 | 12* | nt | nt | nt | 9.1* | 14*
Cc1cc(C)c2nc(NNC(=O)c3ccc(S(=O)(=O)N4CCc5ccccc5C4)cc3)sc2c1 | nt | 18 | 1 | nt | nt | nt | nt | nt
O=C(CSc1nc2c([nH]c3ccccc32)c(=O)n1-c1cccc(Cl)c1)N1CCOCC1 | nt | 3 | 13* | 13 | 5 | nt | 6 | 1
CCCOC(=O)c1ccc(-c2ccc(C=O)o2)cc1 | nt | 0 | 0 | nt | nt | nt | nt | nt
Cc1nc(-n2[nH]c3c(c2=O)CCCC3)[nH]c(=O)c1Cc1ccccc1 | nt | -1 | 9 | -5 | 13 | nt | 5 | 29*
COc1cc(-c2noc(CCCC(=O)NC3CCCCC3)n2)cc(OC)c1OC | -2 | -5 | 26* | -6 | -3 | 2 | -1 | -1
O=C(CN1CCN(S(=O)(=O)c2ccc(Br)cc2)CC1)N/N=C/c1cccnc1 | -6 | -2 | -1 | nt | nt | -5 | nt | nt
Cc1ccc(-c2c3c(=O)n(C)c(=O)n(C)c3cn2Cc2ccccc2)cc1 | -7 | -9 | 71* | -5 | -12 | -4 | 0 | 0
CCOC(=O)/C(=N/Nc1ccccc1)Sc1nnc(CCc2ccccc2)n1-c1ccccc1 | nt | -7 | 0 | nt | nt | nt | nt | nt
COc1ccccc1NC(=O)CN1CCC(n2nnc3cc(F)ccc32)CC1 | 0 | 3 | -2 | 8 | -5 | -4 | nt | nt
O=C(CNc1cc(S(=O)(=O)N2CCCC2)ccc1OCC(F)(F)F)Nc1ccc(SC(F)F)cc1 | nt | -1 | -1 | nt | nt | nt | nt | nt
CC(CCc1ccccc1)NC(=O)C(=O)Nc1ccccc1 (stereo unspecified) | nt | 9 | 0 | nt | nt | nt | nt | nt
O=C(Nc1ccc(N2CCOCC2)cc1)c1ccc(Cl)nc1 | 1 | -2 | -1 | -7 | 16 | -13 | nt | nt
Cc1ccc2nc(-c3ccc(NS(=O)(=O)c4ccccc4)cc3)sc2c1 | nt | -8 | 11* | nt | nt | nt | 0 | 2
Cc1nc2ccccc2n1CCc1nc2c3ccccc3nc(SCC(=O)NCc3ccco3)n2n1 | 7 | -1 | 8.7* | -5 | 1 | 16 | -1 | 1
O=C(O)CC1(c2ccccc2)C(=O)c2ccccc2C1=O | -3 | 21 | 10* | nt | nt | 16 | -2 | -3
CC(=O)Oc1c(Cl)c(N2CCOCC2)c(OC(C)=O)c2ccccc12 | 4 | 8 | -1 | nt | nt | 8 | nt | nt
SMILES | CD11b adhes enh | GALR2 blocker | GALR2 agonist | S1P2 agonist | S1P2 antag | CD11b adhes inh | GALR2 agon conf | BLA activ ctr
CCCCCN(C(=O)NC(=O)Nc1ccc(C)cc1)S(=O)(=O)c1ccccc1 | nt | 5 | -1 | nt | nt | nt | nt | nt
COc1ccc(/C=C/C(=O)NCCCc2ccccc2)cc1OC | nt | 10 | 1 | nt | nt | nt | nt | nt
Cc1ccc(C(=O)Nc2ccc([N+](=O)[O-])cn2)o1 | nt | 3 | -1 | nt | nt | nt | nt | nt
COc1cc(NC(=O)c2ccc(Cl)cc2Cl)ccc1-c1cc2ccccc2oc1=O | nt | -14 | 13* | 4 | 23 | nt | 6 | 2
Nc1c(C(=O)NCc2ccco2)c2nc3ccccc3nc2n1CCc1ccc(F)cc1 | 0 | -13 | 24* | 13 | -34 | 0 | 10* | 18*
O=C(NCc1ccco1)c1cccc(F)c1 | -4 | -9 | 8 | -3 | 21 | -1 | -1 | -1
N#C/C(=C\c1c(N2CCCCCC2)nc2ccccn2c1=O)C(=O)NC1CCS(=O)(=O)C1 (stereo unspecified) | nt | -20 | 8.9* | nt | nt | nt | 0 | 0
O=C(Oc1ccc(F)cc1C(=O)/C=C/c1cccs1)c1cccc([N+](=O)[O-])c1 | 0 | 11 | 39* | -4 | 10 | 19 | 2 | 3
COc1cc([N+](=O)[O-])ccc1NC(=O)CC(C)C | nt | -8 | -1 | nt | nt | nt | nt | nt
Cc1cccc(NC(=O)/C(C#N)=C/c2cn(CC(=O)NCc3ccco3)c3ccccc23)c1 | nt | -2 | 31* | nt | nt | nt | 14* | 13*
CCN(CC)c1ccc(C(=O)OCc2cc(=O)oc3cc(O)ccc23)cc1 | nt | -1 | 1 | -4 | -6 | nt | nt | nt
CCOC(=O)c1c(C)n(C)c2ccc(OCC(O)CN3C(=O)c4ccccc4S3(=O)=O)cc12 (stereo unspecified) | 6 | -8 | 9 | 13 | -31 | -3 | 1 | 1
CC(=O)Nc1ccc(Sc2ncccc2C(=O)Nc2ccc(OC(F)(F)F)cc2)cn1 | -1 | -38 | 22* | -5 | 3 | -2 | 16* | 43*
CN1C(=O)/C(=C/c2ccccc2OCc2cccc(F)c2)NC1=S | 1 | -7 | 146* | -2 | -20 | 2 | 0 | -3
O=C(COC(=O)c1cc(Cl)ccc1Cl)NCCN1C(=O)CSC1=O | nt | 19 | 12* | nt | nt | nt | -1 | -3
O=C(COc1ccccc1[N+](=O)[O-])N/N=C/c1cccs1 | nt | 11 | -1 | nt | nt | nt | nt | nt
C=CCNC(=O)c1c(N)n(-c2cccc(S(N)(=O)=O)c2)c2nc3ccccc3nc12 | -3 | -6 | 8 | 10 | 1 | 1 | 2 | 6
CCCn1c(NCc2cccc(OC)c2OC)nc2ccccc21 | -2 | -3 | -1 | -6 | 14 | -6 | nt | nt
CC(=O)NNC(=O)CCC(=O)Nc1ccccc1 | nt | -1 | 17* | -5 | -17 | nt | -1 | -2

Screening data as filed in PubChem BioAssay.
